Source: PubChem BioAssay (National Center for Advancing Translational Sciences (NCATS))
AmpC detergent – qHTS Inhibitors of AmpC Beta-Lactamase (assay with detergent) | P00811 | AmpC hydrolysis of nitrocefin, absorbance 480 nm, 0.01% Triton | Potency, µM (highest dose often 114 µM), actives largely listed as inhibitors | 0.041% of 370,000 active | AID 485294, 2010; note: nearly all actives have a fitted effect of over 25% in size
Target sequence (P00811 whole entry, looked up): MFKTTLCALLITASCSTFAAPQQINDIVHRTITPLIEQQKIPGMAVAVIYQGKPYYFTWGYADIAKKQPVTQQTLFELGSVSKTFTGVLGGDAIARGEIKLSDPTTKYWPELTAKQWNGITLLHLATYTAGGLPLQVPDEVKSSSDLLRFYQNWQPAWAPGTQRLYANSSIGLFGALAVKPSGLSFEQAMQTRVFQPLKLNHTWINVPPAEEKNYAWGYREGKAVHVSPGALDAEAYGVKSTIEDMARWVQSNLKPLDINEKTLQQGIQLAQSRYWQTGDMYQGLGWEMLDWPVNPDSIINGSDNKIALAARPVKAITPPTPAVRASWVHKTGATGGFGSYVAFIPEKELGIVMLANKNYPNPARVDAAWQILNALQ
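AmpC (5.3 nM in the dispensed reagent) in 20 mM phosphate pH 7.0 with 0.01% (detergent screen) or 0.0001% Triton X-100 was preincubated with compounds for 15 min at room temperature. Nitrocefin was then added from an 800 uM solution, and hydrolysis was followed at 480 nm.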
AmpC inh no detg – qHTS Inhibitors of AmpC Beta-Lactamase (assay without detergent) | P00811 | AmpC nitrocefin hydrolysis, absorbance 480 nm, 0.0001% Triton | Potency, µM (top dose mostly 57.1 µM), hits mostly inhibitors | 0.52% of 330,000 active | AID 485341, 2010; note: nearly all actives have a fitted effect of over 20% in size
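AmpC (5.3 nM in the dispensed reagent) in 20 mM phosphate pH 7.0 with 0.01% (detergent screen) or 0.0001% Triton X-100 was preincubated with compounds for 15 min at room temperature. Nitrocefin was then added from an 800 uM solution, and hydrolysis was followed at 480 nm.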
AMA1 RON2 block – qHTS for Inhibitors of AMA1-RON; Towards Development of Antimalarial Drug Lead: Primary Screen; Potency, µM (highest dose often 58.2 µM), usual class: inhibitors; 0.2% of 360,000 active; AlphaScreen AMA1-biotinylated RON2 peptide binding; AID 720542, 2013; note: nearly all actives have a fitted effect of over 45% in size
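AMA1 (3D7) with his tag at 25 nM final met compounds first, then biotinylated RON2 peptide at 25 nM; detection used donor plus acceptor beads, 10 µg/mL apiece, read by AlphaScreen after 30 min at room temperature.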
Pf growth 96h – Primary qHTS for delayed death inhibitors of the malarial parasite plastid, 96 hour incubation; AID 504834, 2011; 6.9% of 320,000 active; P. falciparum luciferase reporter growth, 96 h; Potency, µM (highest dose often 28.7 µM), actives largely listed as inhibitors
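P. falciparum expressing integrated firefly luciferase grown in erythrocytes (2% hematocrit, 0.05% parasitemia final) with compounds for 96 hours at 37 C, 5% CO2. Growth inhibition read as loss of luminescence after adding luciferase detection reagent.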
HCV inh – qHTS Assay for Inhibitors of Hepatitis C Virus (HCV); 3.4% of 340,000 active; Huh7.5.1 HCVcc-Cre infection, luciferase reporter, 44 h; Potency, µM (titrated, usually from 41.8 µM), hits mostly inhibitors
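Luciferase read-out (15 sec integration) after a 15 min room-temperature substrate step quantifies HCVcc-Cre infection. Cells, 1,000 per well, had compound added 4 h post-plating, then virus at ~0.5 moi, and were cultured 44 h.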
Pf growth 48h – Primary qHTS for delayed death inhibitors of the malarial parasite plastid, 48 hour incubation. P. falciparum luciferase growth in erythrocytes, 48 h. 5.9% of 310,000 active. Potency, µM (top dose mostly 28.7 µM), most hits filed as inhibitors
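Read-out is firefly luciferase luminescence from an integrated reporter in P. falciparum, so falling signal marks reduced parasite growth. Infected erythrocytes were at 2% hematocrit and 0.1% parasitemia (final) in Albumax-supplemented RPMI 1640.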
Hits are given with their value; [ ] = another dose, or the depositor's remark. Sampled rows, rich in hits. Any-hit rate of the full collection: about 11%. Calls come from the whole dose curve; as a rule, active = well fitted curve in the direction sought with a large enough effect; inconclusive = small, poorly fitted or top-dose-only effect, or another doubt; inactive = no such curve, though single readings can be large; an effect the other way counts as inactive or inconclusive.

Screening CCN1CCN(C(=S)NC(C)c2ccccc2)CC1 (centres undefined) returned AmpC detergent inactive, AmpC inh no detg inactive, AMA1 RON2 block inactive, Pf growth 96h 3.7µM, HCV inh inactive and Pf growth 48h inactive.
Screening COc1ccc(NC(=O)CSc2oc(-c3cccs3)nc2S(=O)(=O)c2ccc(Br)cc2)c(OC)c1 returned AmpC detergent inactive.
Screening c1ccc(-c2nc(-n3nc4ccccc4n3)nc3ccccc23)cc1 returned AmpC detergent inactive, AmpC inh no detg inactive, AMA1 RON2 block inactive, Pf growth 96h inactive, HCV inh 14.1µM and Pf growth 48h inactive.
Screening Cc1nc(-c2ccc(F)cc2)c(CC(=O)N(C)CC(=O)Nc2ccccc2Br)s1 returned AmpC detergent inactive, AmpC inh no detg inactive, AMA1 RON2 block inactive, Pf growth 96h inconclusive, HCV inh inactive and Pf growth 48h 13µM.
For CCOc1cccc(Nc2cc3n(c(=O)n2)CCc2cc(OC)c(OC)cc2-3)c1 the results were AmpC detergent inactive, AmpC inh no detg inactive, AMA1 RON2 block inactive, Pf growth 96h 3.7µM, HCV inh inactive and Pf growth 48h inconclusive.
`O=C(Nc1cccc(NC(=O)c2ccco2)c1)c1ccc2c(c1)OCCO2` gave AmpC detergent inconclusive, AmpC inh no detg inactive, AMA1 RON2 block inactive, Pf growth 96h inactive, HCV inh inactive and Pf growth 48h inactive.
For CCOC(=O)c1c(NC(=O)COC(=O)c2ccc(O)cc2)sc(C(=O)N(C)C)c1C the results were AmpC detergent inactive, AmpC inh no detg inactive, AMA1 RON2 block inactive, Pf growth 96h inconclusive, HCV inh inconclusive and Pf growth 48h 11.7µM.
Clc1ccc2nc(NCc3ccccc3)c3nncn3c2c1 was read as AmpC detergent inactive.
Screening O=C(Cc1ccc([N+](=O)[O-])cc1)Nc1cc(C(F)(F)F)cc(C(F)(F)F)c1 returned AmpC detergent inactive, AmpC inh no detg inactive, AMA1 RON2 block inactive, Pf growth 96h 15µM, HCV inh inactive and Pf growth 48h inactive.
`O=C(CN1C(=O)COc2ccccc21)Nc1ccccc1F` gave AmpC detergent inactive, AmpC inh no detg inactive, AMA1 RON2 block inactive, Pf growth 96h inactive, HCV inh inactive and Pf growth 48h inactive.
O=C(C1CCCC1)N1CCC(CC2CC(c3ccc(Cl)cc3)=NO2)(C(=O)NCC2CCCCC2)CC1 (centres undefined) was read as AmpC detergent inactive, AmpC inh no detg inactive, AMA1 RON2 block inactive, Pf growth 96h 1µM, HCV inh inactive and Pf growth 48h inconclusive.
Screening Cc1ccccc1NC(=O)CSCn1nnc2c(=O)[nH]c(Cc3ccc(F)cc3)nc21 returned AmpC detergent inactive.
COC(=O)c1cc2sc(C)cc2n1Cc1nc(-c2cccc(Br)c2)oc1C was read as AmpC detergent inactive.
For C=CCn1c(SCC(C)=O)nc2scc(-c3ccc(C)o3)c2c1=O the results were AmpC detergent inactive, AmpC inh no detg inactive, AMA1 RON2 block inactive, Pf growth 96h inactive, HCV inh inactive and Pf growth 48h inactive.
CC[C@@H](C)[C@H](CNC)NC[C@@H](Cc1cccc2ccccc12)NCCc1cccc(C(F)(F)F)c1 was read as AmpC detergent inactive, AmpC inh no detg inactive, AMA1 RON2 block inactive, Pf growth 96h 7.38µM, HCV inh inactive and Pf growth 48h inconclusive.
Screening O=C(Nc1ncccn1)C1c2ccccc2Oc2ccccc21 returned AmpC detergent inactive, AmpC inh no detg inactive, AMA1 RON2 block inactive[2.32 µM], Pf growth 96h inactive, HCV inh inactive and Pf growth 48h inactive.
`Cc1ccc(C(=O)COC(=O)c2ccncc2)cc1[N+](=O)[O-]` gave AmpC detergent inactive, AmpC inh no detg inactive, AMA1 RON2 block inactive, Pf growth 96h 9.28µM, HCV inh inactive and Pf growth 48h inactive.
`CCCN1CCC(N2CCN(c3ccc([N+](=O)[O-])cc3)CC2)CC1` gave AmpC detergent inconclusive, AmpC inh no detg inactive, AMA1 RON2 block inconclusive, Pf growth 96h 5.86µM, HCV inh inactive and Pf growth 48h inconclusive.
For O=C(Cc1n[nH]c(=O)[nH]c1=O)N/N=C/c1ccccc1O the results were AmpC detergent inactive, AmpC inh no detg inactive, AMA1 RON2 block inactive, Pf growth 96h inactive, HCV inh inactive and Pf growth 48h 1.5µM.
For CC(=O)NC(c1ccccc1)c1cc([N+](=O)[O-])c2cccnc2c1O (centres undefined) the results were AmpC detergent inactive, AmpC inh no detg inactive, AMA1 RON2 block inactive, Pf growth 96h inactive, HCV inh inconclusive and Pf growth 48h inconclusive.
`CC(=O)c1ccc(OCc2cc(C(=O)N(C)C3CCOC3)no2)cc1` (centres undefined) gave AmpC detergent inactive, AmpC inh no detg inactive, AMA1 RON2 block inactive, Pf growth 96h 12µM, HCV inh inactive and Pf growth 48h inactive.
Cc1cc(-c2nnc3n2N=C(c2ccccc2Br)CS3)n[nH]1 was read as AmpC detergent inactive, AmpC inh no detg inactive, AMA1 RON2 block inactive, Pf growth 96h 12µM, HCV inh inactive and Pf growth 48h inconclusive.
COc1ccc(C2CC(O)(c3ccccc3)Oc3c(C)ccc(C)c32)cc1 (centres undefined) was read as AmpC detergent inactive, AmpC inh no detg inactive, AMA1 RON2 block inactive, Pf growth 96h inconclusive, HCV inh inconclusive and Pf growth 48h 9.3µM.
For Cc1ccc(C)c(Cn2c(-c3cccs3)nc3ccccc32)c1 the results were AmpC detergent inactive.
Screening O=C1C(=O)c2ccccc2C([O-])=C1[n+]1ccccc1 returned AmpC detergent inactive, AmpC inh no detg inactive, AMA1 RON2 block inactive, Pf growth 96h 7.4µM, HCV inh inactive and Pf growth 48h 3.7µM.
CCOC(=O)c1ccc(N2C(=O)C3C(C2=O)C(C(=O)c2ccc(Cl)cc2)N2CCCC32)cc1 (centres undefined) was read as AmpC detergent inactive, AmpC inh no detg inactive, AMA1 RON2 block inactive, Pf growth 96h inactive, HCV inh inactive and Pf growth 48h 13.1µM.
For CC(=O)OC1CC(OC2C(O)CC(OC3C(O)CC(OC4CCC5(C)C(CCC6C5CCC5(C)C(C7=CC(=O)OC7)C(O)CC65O)C4)OC3C)OC2C)OC(C)C1OC1OC(CO)C(O)C(O)C1O (centres undefined) the results were AMA1 RON2 block inactive and HCV inh inconclusive.
For O=S(=O)(c1ccc(NC(=S)NCCC(c2ccccc2)c2ccccc2)cc1)N1CCOCC1 the results were AmpC detergent inconclusive, AmpC inh no detg inactive, AMA1 RON2 block inactive, Pf growth 96h 8.3µM, HCV inh inconclusive and Pf growth 48h inconclusive.
`Cc1ccc(CCNC(=O)C2CCN(S(=O)(=O)c3ccc4c(ccn4C)c3)CC2)cc1` gave AmpC detergent inactive.
`COc1cccc(-c2cc(C(=O)Nc3ccc(N(C)C(C)=O)cc3)c3cc(Br)ccc3n2)c1` gave AMA1 RON2 block inactive and HCV inh 11µM.
